“And” between values parts separate entries of the source, which are not always exact repeats. Equal entries are not always repeated. Some structures have more than one record in an assay (separate samples or runs), and their calls can disagree. The source made the active and inactive calls. Rule for the calls: active = hit-call score of the fitted dose curve at least 0.9, where 1 is the maximum; inactive = score below 0.9.

Read-out in experiment [1]: Interleukin-6 (IL6), IL6 (gene 3569)
Description: BSK_CASM3C_IL6: BioMAP Diversity Plus: CASM3C Assay for Interleukin-6 (IL6) Biomarker Activity for (AID 2283040). As to conditions: primary human coronary artery smooth muscle cells; actives raise or lower the signal.

Read-out in experiment [2]: Tissue plasminogen activator (tPA), PLAT (gene 5327)
As to the kind of experiment: BSK_BE3C_tPA: BioMAP Diversity Plus: BE3C Assay for Tissue plasminogen activator (tPA) Biomarker Activity (AID 2283041).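 For outcome: tPA level quantified by ELISA one day after compound addition.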 As to conditions: primary human bronchial epithelial cells; actives raise or lower the signal. The procedure, abridged: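 Gain- or loss-of-signal in tPA, measured by ELISA, derived by bidirectional fitting against DMSO. Cells: human primary bronchial epithelial; read at 24 h after chemical dosing.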

Read-out in experiment [3]: Interleukin-8 (IL8), CXCL8 (gene 3576)
Description: BSK_CASM3C_IL8: BioMAP Diversity Plus: CASM3C Assay for Interleukin-8 (IL8) Biomarker Activity (AID 2283042).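 Note: IL-8 protein level quantified by ELISA.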 As to conditions: primary human coronary artery smooth muscle cells; actives raise or lower the signal.

Read-out in experiment [4]: Human Leukocyte Antigen - DR isotype (HLADR), HLA-DRA (gene 3122)
As to the kind of experiment: BSK_CASM3C_HLADR: BioMAP Diversity Plus: CASM3C Assay for Human Leukocyte Antigen - DR isotype (HLADR) Biomarker Activity (AID 2283043).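 Note: cell-surface HLA-DR protein level quantified by ELISA.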 As to conditions: primary human coronary artery smooth muscle cells; actives raise or lower the signal.

Read-out in experiment [5]: Macrophage colony-stimulating factor (MCSF), CSF1 (gene 1435)
As to the kind of experiment: BSK_CASM3C_MCSF: BioMAP Diversity Plus: CASM3C Assay for Macrophage colony-stimulating factor (MCSF) Biomarker Activity (AID 2283044).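 Note: M-CSF protein amount quantified by ELISA after 24 h exposure.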 Particulars: primary human coronary artery smooth muscle cells; actives raise or lower the signal.

Read-out in experiment [6]: Low-density lipoprotein receptor (LDLR), LDLR (gene 3949)
As to the kind of experiment: BSK_CASM3C_LDLR: BioMAP Diversity Plus: CASM3C Assay for Low-density lipoprotein receptor (LDLR) Biomarker Activity (AID 2283045).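 Note: LDLR protein level on the cell surface quantified by ELISA.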 Particulars: primary human coronary artery smooth muscle cells; actives raise or lower the signal.

Read-out in experiment [7]: Monocyte Chemoattractant Protein-1 (MCP1), CCL2 (gene 6347)
Description: BSK_CASM3C_MCP1: BioMAP Diversity Plus: CASM3C Assay for Monocyte Chemoattractant Protein-1 (MCP1) Biomarker Activity (AID 2283046).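 Note: MCP-1 level quantified by ELISA 24 h after dosing.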 Particulars: primary human coronary artery smooth muscle cells; actives raise or lower the signal.

Experiment [8] can be described thus: BSK_CASM3C_Proliferation: Cell Proliferation Assessment in the BioMAP Diversity Plus: CASM3C Assay (AID 2283047).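 Note: sulforhodamine B total protein stain as relative cell number at 560 nm; sub-confluent cells exposed 48 h before staining; fitted both ways against DMSO so gain or loss of cell number.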 As to conditions: primary human coronary artery smooth muscle cells.
Read-out in experiment [9]: Monokine induced gamma interferon (MIG), CXCL9 (gene 4283)
As to the kind of experiment: BSK_CASM3C_MIG: BioMAP Diversity Plus: CASM3C Assay for Monokine induced gamma interferon (MIG) Biomarker Activity (AID 2283048).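 Note: MIG protein level measured by ELISA.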 Particulars: primary human coronary artery smooth muscle cells; actives raise or lower the signal.

Read-out in experiment [10]: serum amyloid A (SAA), SAA1 (gene 6288)
Description: BSK_CASM3C_SAA: BioMAP Diversity Plus: CASM3C Assay for serum amyloid A (SAA) Biomarker Activity (AID 2283049).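 Note: SAA protein level quantified by ELISA.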 As to conditions: primary human coronary artery smooth muscle cells; actives raise or lower the signal.

Experiment [11] is described as follows: BSK_CASM3C_SRB: Viability Assessment in the BioMAP Diversity Plus: CASM3C Assay (AID 2283050).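 Note: total protein by SRB staining as cytotoxicity measure in parallel cultures; cells exposed to compound for 24 h.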 As to conditions: primary human coronary artery smooth muscle cells.
Read-out in experiment [12]: Thrombomodulin, THBD (gene 7056)
As to the kind of experiment: BSK_CASM3C_Thrombomodulin: BioMAP Diversity Plus: CASM3C Assay for Thrombomodulin Biomarker Activity (AID 2283051).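 Note: thrombomodulin protein level measured by ELISA 24 h after dosing.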 Particulars: primary human coronary artery smooth muscle cells; actives raise or lower the signal.

Read-out in experiment [13]: Tissue Factor, F3 (gene 2152)
Description: BSK_CASM3C_TissueFactor: BioMAP Diversity Plus: CASM3C Assay for Tissue Factor Biomarker Activity (AID 2283052).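 Note: cell surface tissue factor protein level read by ELISA.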 As to conditions: primary human coronary artery smooth muscle cells; actives raise or lower the signal.

Read-out in experiment [14]: Interferon-gamma inducible Protein 10 (IP10), CXCL10 (gene 3627)
Description: BSK_hDFCGF_IP10: BioMAP Diversity Plus: hDFCGF Assay for Interferon-gamma inducible Protein 10 (IP10) Biomarker Activity (AID 2283053). Particulars: primary human foreskin fibroblasts; actives raise or lower the signal. The procedure, abridged:
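Cells: human dermal foreskin fibroblasts. Exposure: 24 h post-dosing. Detection: IP-10 ELISA, with values expressed against DMSO controls and fitted in both directions.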

Read-out in experiment [15]: Urokinase-type plasminogen activator receptor (uPAR), PLAUR (gene 5329)
Description: BSK_CASM3C_uPAR: BioMAP Diversity Plus: CASM3C Assay for Urokinase-type plasminogen activator receptor (uPAR) Biomarker Activity (AID 2283054).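 Note: cell-surface uPAR protein level quantified by ELISA.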 As to conditions: primary human coronary artery smooth muscle cells; actives raise or lower the signal.

Read-out in experiment [16]: Vascular cell adhesion molecule 1 (VCAM1), VCAM1 (gene 7412)
Description: BSK_CASM3C_VCAM1: BioMAP Diversity Plus: CASM3C Assay for Vascular cell adhesion molecule 1 (VCAM1) Biomarker Activity (AID 2283055).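 Note: VCAM-1 protein level quantified by ELISA on the cells.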 As to conditions: primary human coronary artery smooth muscle cells; actives raise or lower the signal.

Read-out in experiment [17]: Collagen III, COL3A1 (gene 1281)
Description: BSK_hDFCGF_CollagenIII: BioMAP Diversity Plus: hDFCGF Assay for Collagen III Biomarker Activity (AID 2283056). Particulars: primary human foreskin fibroblasts; actives raise or lower the signal. The procedure, abridged:
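Response relative to DMSO, fitted in both directions, reflects ELISA-measured collagen III in human primary skin fibroblasts 24 h after compound addition.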

Read-out in experiment [18]: Epidermal growth factor receptor (EGFR), EGFR (gene 1956)
As to the kind of experiment: BSK_hDFCGF_EGFR: BioMAP Diversity Plus: hDFCGF Assay for Epidermal growth factor receptor (EGFR) Biomarker Activity (AID 2283057). Particulars: primary human foreskin fibroblasts; actives raise or lower the signal. Put shortly:
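Dosing human primary skin fibroblasts, then measuring surface EGFR by ELISA at 24 h, gives the endpoint; gains and losses relative to DMSO were fitted in both directions.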

Read-out in experiment [19]: Interleukin-8 (IL8), CXCL8 (gene 3576)
Description: BSK_hDFCGF_IL8: BioMAP Diversity Plus: hDFCGF Assay for Interleukin-8 (IL8) Biomarker Activity (AID 2283058). Particulars: primary human foreskin fibroblasts; actives raise or lower the signal. The procedure, abridged: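 Fibroblast monolayers (human foreskin, hDFCGF) received test chemical for 24 h before ELISA detection of IL-8; either increases or decreases relative to DMSO count as activity.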

A short description of experiment [20]: BSK_hDFCGF_Proliferation: Cell Proliferation Assessment in the BioMAP Diversity Plus: hDFCGF Assay (AID 2283059).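 Note: curves fitted for both rise and fall of signal versus DMSO baseline.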 As to conditions: primary human foreskin fibroblasts. Put shortly: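 Primary human foreskin fibroblasts, sub-confluent; […]; 10% TCA fix, 0.1% SRB stain, A560 total protein. Gain/loss fitted bidirectionally vs DMSO control.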

As to `COC(=O)CCC(F)(F)C(F)(F)C(F)(F)C(F)(F)F`, the outcome in experiment [1], in [2], in experiment [3], in experiment [4], in experiment [5] and in experiment [6] was inactive. The outcome in experiment [7], in experiment [8], in experiment [9], in experiment [10], in experiment [11] and in experiment [12] was inactive. The result in [13], in experiment [14], in experiment [15], in [16], in experiment [17] and in experiment [18] was inactive. In addition, the outcome in [19] and in experiment [20] was inactive.

As to `CCCCC(CC)COP(=O)(O)OCC(CC)CCCC` (stereo not drawn), the outcome in experiment [1], in experiment [3], in experiment [4], in experiment [5], in experiment [6] and in experiment [7] was inactive. The outcome in [8], in experiment [9], in experiment [10], in experiment [11], in [12] and in experiment [13] was inactive. The result in experiment [15], in [16], in experiment [18] and in experiment [19] was inactive. Further, the AC50 in [2] is 25.9 µM (active) and 14.4 µM (active); in experiment [14], 24.9 µM (active) and 28.3 µM (active); in experiment [16], 0.988 µM (active); in experiment [17] it was 26.9 µM (active) and 27.5 µM (active); in experiment [18], 20 µM (active); in experiment [20], 32.9 µM (active) and 34.6 µM (active).

Consider `O=C(O)C(F)(F)C(F)(F)C(F)F`, for which the outcome in experiment [1], in experiment [2], in experiment [3], in experiment [4], in experiment [5] and in [6] was inactive. In addition, the result in experiment [7], in experiment [8], in experiment [9], in experiment [10], in experiment [11] and in experiment [12] was inactive. Further, the outcome in experiment [13], in experiment [14], in [15], in experiment [16], in [17] and in [18] was inactive. Besides, the outcome in experiment [19] and in [20] was inactive. For the same compound, in experiment [10], the AC50 was 5.48 µM (active).

In the case of `CCc1ccc(C(c2ccc(CC)cc2)C(Cl)Cl)cc1`, the result in experiment [1], in experiment [3], in [4], in experiment [5], in experiment [6] and in experiment [7] was inactive. The outcome in experiment [8], in experiment [9], in experiment [10], in [11], in experiment [12] and in experiment [15] was inactive. In addition, the outcome in experiment [16], in [18] and in [19] was inactive. The AC50 was 14.1 µM (active) in experiment [2]; 5.97 µM (active) in [13]; 26.2 µM (active) in experiment [14]; 20 µM (active) in experiment [17]; 4.45 µM (active) in experiment [20].

Values taken from PubChem BioAssay (EPA / NIEHS).
